Experimental findings from article PMC7862700, “An all-to-all approach to the identification of sequence-specific readers for epigenetic DNA modifications on cytosine” are described below.

Holding throughout (assay): DAPPL (digital affinity profiling via proximity ligation, sequencing); 10 mM Tris-HCl pH 7.5, 50 mM NaCl, 1 mM DTT, 4% glycerol, room temperature, 30 min; GST-TFs on glutathione beads, 16-mer random dsDNA library, 0.1% formaldehyde crosslink after washing; high values mean tight binding
The target of one test is T1, FEV (Homo sapiens, UniProt Q99581 1-238).
T1 sequence: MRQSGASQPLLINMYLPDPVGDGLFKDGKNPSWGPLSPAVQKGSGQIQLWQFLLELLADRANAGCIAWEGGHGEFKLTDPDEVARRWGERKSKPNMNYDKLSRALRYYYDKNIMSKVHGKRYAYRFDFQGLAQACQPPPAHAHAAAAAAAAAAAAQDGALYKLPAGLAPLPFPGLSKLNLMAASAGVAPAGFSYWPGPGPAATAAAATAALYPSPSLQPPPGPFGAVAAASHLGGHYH
The note with it: protein: recombinant; tags: N-terminal GST; dsDNA, one strand shown. The method, boiled down: (§1)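 Binding signal is defined as a hexamer's read frequency for one factor over its frequency for the tag-only sample. To obtain reads, GST-fused human transcription factors were expressed in yeast, captured on glutathione beads, barcoded with DNA and pooled with that sample. Pools met 200 nmole of a 16-mer random double-stranded DNA library in Tris/NaCl/DTT/glycerol buffer for 30 min at room temperature before washing, 0.1% formaldehyde crosslinking, proximity ligation (BsaI/T4 ligase, 1 h, 37 °C), PCR and Illumina NextSeq500 sequencing.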

A further test has as its target ETV5 (Homo sapiens, UniProt P41161 1-510). To be noted: protein: recombinant; tags: N-terminal GST; dsDNA, one strand shown. The method, boiled down: as §1
The target of the next test is HSF1 (Homo sapiens, UniProt Q00613 1-529). To be noted: protein: recombinant; tags: N-terminal GST; chain copies: 3; dsDNA, one strand shown. The method, boiled down: as §1
HSF1, sequence (Q00613 whole entry): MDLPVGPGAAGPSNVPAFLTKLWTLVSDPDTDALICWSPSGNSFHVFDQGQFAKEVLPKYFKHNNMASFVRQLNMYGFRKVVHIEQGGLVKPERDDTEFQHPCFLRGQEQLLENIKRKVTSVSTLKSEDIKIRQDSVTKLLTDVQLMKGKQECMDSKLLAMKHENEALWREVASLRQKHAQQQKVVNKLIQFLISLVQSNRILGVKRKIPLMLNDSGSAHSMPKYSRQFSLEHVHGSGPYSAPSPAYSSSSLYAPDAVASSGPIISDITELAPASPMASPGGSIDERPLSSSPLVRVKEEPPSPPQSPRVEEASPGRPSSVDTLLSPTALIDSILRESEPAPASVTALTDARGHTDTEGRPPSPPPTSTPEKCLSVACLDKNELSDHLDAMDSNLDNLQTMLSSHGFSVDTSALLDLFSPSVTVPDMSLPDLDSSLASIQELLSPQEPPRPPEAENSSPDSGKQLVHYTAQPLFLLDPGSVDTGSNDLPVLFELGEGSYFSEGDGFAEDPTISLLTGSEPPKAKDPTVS
The target in the next test is T2, SPIC (Homo sapiens, UniProt Q8N5J4 1-248).
T2 sequence: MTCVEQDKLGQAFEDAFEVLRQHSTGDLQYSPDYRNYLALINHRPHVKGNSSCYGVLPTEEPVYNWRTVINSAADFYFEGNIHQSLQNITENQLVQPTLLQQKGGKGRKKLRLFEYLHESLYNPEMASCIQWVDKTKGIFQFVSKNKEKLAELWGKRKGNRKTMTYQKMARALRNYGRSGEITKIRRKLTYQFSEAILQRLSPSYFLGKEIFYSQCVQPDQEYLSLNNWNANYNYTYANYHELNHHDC
To be noted: protein: recombinant; tags: N-terminal GST; dsDNA, one strand shown. The method, boiled down:
as §1

For the next test, the target named is ELF4 (Homo sapiens, UniProt Q99607 1-663). The note with it: protein: recombinant; tags: N-terminal GST; dsDNA, one strand shown. The method, boiled down: as §1
ELF4, sequence (Q99607 whole entry): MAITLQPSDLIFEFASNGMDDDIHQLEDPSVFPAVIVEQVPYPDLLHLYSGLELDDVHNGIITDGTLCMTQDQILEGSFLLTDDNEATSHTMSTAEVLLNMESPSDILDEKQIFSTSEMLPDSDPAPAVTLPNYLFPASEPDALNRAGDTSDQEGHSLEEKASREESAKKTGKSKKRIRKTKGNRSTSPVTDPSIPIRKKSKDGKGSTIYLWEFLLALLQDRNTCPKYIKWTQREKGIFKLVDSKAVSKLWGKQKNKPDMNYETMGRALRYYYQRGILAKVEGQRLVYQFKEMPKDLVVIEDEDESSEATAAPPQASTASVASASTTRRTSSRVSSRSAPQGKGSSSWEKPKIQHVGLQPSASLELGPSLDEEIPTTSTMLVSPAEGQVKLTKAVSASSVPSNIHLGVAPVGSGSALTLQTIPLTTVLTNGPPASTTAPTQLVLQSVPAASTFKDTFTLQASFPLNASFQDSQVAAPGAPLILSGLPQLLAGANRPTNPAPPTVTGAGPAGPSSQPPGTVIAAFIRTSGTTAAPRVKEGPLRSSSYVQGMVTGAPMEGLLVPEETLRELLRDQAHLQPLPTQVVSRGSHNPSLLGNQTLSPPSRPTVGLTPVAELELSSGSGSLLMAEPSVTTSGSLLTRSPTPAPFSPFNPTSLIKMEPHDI
A further test addresses T3, ELK4 (Homo sapiens, UniProt P28324-2 1-405).
T3 sequence: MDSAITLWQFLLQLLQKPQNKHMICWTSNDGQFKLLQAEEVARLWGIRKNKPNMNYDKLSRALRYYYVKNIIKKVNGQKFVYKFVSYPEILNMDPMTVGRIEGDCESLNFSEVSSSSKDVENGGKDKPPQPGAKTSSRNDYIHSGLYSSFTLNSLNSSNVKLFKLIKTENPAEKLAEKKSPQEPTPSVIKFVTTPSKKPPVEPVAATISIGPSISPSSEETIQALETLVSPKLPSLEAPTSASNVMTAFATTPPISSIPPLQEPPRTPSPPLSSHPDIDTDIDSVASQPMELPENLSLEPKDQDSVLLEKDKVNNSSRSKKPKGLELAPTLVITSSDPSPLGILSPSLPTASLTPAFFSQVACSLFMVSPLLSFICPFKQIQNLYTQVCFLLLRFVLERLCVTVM
The note with it: protein: recombinant; tags: N-terminal GST; dsDNA, one strand shown. The essentials: as §1

The target in another test is T4, ETV2 (Homo sapiens, UniProt O00321 1-342).
T4 sequence: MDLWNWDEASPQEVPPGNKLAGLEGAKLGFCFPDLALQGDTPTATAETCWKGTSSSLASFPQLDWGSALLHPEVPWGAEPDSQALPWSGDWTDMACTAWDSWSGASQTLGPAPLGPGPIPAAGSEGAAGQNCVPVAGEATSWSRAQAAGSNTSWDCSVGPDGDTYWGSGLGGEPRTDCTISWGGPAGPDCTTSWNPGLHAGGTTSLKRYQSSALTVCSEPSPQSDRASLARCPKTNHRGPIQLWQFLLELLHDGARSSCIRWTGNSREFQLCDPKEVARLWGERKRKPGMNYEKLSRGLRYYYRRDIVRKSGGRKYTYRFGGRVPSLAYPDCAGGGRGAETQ
The note with it: protein: recombinant; tags: N-terminal GST; dsDNA, one strand shown. The essentials:
as §1

The target in another test is T5, ELF3 (Homo sapiens, UniProt P78545 1-371).
T5 sequence: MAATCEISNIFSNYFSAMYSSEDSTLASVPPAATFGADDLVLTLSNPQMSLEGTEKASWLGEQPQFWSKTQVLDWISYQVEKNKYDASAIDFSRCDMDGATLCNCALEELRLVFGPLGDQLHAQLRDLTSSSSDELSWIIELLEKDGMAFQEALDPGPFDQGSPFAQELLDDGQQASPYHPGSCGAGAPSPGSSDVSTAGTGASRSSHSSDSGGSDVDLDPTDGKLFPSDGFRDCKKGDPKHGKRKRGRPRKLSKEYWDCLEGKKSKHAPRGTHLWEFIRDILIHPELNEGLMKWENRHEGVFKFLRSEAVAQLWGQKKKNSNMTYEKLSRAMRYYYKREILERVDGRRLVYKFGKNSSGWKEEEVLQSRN
The note with it: protein: recombinant; tags: N-terminal GST; dsDNA, one strand shown. The essentials: as §1

A further test has as its target CRX (Homo sapiens, UniProt O43186 1-299). The note with it: protein: recombinant; tags: N-terminal GST; dsDNA, one strand shown. The essentials: as §1
For a further test, the target named is ETV1 (Homo sapiens, UniProt P50549 1-477). The note with it: protein: recombinant; tags: N-terminal GST; dsDNA, one strand shown. The essentials: as §1
ETV1, sequence (P50549 whole entry): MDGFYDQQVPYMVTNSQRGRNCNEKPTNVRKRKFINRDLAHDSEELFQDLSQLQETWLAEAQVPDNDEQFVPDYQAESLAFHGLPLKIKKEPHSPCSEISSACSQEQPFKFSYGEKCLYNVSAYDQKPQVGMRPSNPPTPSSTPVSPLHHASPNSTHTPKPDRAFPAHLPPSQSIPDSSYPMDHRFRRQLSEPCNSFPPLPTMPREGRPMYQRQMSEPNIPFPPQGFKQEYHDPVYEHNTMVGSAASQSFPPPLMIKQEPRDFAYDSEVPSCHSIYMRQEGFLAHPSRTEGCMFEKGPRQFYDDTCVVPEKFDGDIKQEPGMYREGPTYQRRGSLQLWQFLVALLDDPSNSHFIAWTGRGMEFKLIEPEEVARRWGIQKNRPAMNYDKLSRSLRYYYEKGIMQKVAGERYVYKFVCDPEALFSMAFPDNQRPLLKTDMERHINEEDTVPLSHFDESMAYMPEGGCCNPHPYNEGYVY
Another test addresses T6, ERF (Homo sapiens, UniProt P50548 1-548).
T6 sequence: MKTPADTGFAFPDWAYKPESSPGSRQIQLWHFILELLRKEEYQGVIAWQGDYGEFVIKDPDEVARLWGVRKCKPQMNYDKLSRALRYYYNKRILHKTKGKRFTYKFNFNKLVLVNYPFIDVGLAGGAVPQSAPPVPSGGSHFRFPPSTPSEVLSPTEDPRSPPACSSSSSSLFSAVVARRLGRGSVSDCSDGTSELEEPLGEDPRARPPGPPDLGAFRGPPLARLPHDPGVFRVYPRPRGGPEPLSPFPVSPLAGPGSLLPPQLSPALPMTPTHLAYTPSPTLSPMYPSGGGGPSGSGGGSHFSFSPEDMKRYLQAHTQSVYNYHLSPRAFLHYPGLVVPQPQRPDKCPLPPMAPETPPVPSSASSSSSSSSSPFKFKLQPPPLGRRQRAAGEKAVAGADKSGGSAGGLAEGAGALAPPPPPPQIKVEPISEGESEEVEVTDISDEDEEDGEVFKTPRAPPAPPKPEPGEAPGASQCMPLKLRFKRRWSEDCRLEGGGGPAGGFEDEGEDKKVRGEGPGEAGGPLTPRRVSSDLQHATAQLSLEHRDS
To be noted: protein: recombinant; tags: N-terminal GST; dsDNA, one strand shown. The method, boiled down: as §1

A further test concerns the target T7, ETV3L (Homo sapiens, UniProt Q6ZN32 1-361).
T7 sequence: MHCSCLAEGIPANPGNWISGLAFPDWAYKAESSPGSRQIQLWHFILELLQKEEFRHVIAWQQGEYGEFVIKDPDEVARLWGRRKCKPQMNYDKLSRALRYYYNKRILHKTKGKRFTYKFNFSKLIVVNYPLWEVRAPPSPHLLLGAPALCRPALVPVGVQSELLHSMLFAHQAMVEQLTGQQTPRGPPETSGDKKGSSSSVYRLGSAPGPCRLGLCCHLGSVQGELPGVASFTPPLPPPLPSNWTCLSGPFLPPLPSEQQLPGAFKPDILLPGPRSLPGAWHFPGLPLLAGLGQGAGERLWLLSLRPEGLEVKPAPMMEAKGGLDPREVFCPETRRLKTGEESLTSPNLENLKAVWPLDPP
To be noted: protein: recombinant; tags: N-terminal GST; dsDNA, one strand shown. The essentials: as §1

A further test has as its target T8, ETS2 (Homo sapiens, UniProt P15036 1-469).
T8 sequence: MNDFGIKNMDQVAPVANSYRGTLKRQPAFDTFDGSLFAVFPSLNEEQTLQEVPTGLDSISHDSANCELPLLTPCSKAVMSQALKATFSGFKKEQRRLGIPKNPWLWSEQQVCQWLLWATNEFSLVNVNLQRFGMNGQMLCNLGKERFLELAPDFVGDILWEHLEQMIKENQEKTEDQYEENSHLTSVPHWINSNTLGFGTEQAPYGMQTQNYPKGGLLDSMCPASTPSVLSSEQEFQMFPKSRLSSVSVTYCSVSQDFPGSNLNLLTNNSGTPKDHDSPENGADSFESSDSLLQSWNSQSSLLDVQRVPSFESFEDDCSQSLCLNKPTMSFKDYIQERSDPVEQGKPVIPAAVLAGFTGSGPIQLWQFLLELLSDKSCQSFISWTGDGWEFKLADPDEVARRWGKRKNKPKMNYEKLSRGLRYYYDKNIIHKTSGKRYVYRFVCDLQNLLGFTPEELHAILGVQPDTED
To be noted: protein: recombinant; tags: N-terminal GST; dsDNA, one strand shown. The essentials:
as §1

For another test, the target named is T9, SPDEF (Homo sapiens, UniProt O95238 1-335).
T9 sequence: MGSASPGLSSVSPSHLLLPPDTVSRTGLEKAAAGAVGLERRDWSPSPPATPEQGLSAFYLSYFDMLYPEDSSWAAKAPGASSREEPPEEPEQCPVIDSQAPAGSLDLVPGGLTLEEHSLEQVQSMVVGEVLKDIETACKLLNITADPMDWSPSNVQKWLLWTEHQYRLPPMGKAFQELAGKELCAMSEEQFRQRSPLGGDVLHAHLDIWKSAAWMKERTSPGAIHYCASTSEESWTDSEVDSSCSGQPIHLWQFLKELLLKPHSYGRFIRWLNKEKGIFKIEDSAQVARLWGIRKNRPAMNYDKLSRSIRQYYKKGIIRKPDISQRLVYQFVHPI
The note with it: protein: recombinant; tags: N-terminal GST; dsDNA, one strand shown. The method, boiled down: as §1

For another test, the target named is T10, ETV7 (Homo sapiens, UniProt Q9Y603 1-341).
T10 sequence: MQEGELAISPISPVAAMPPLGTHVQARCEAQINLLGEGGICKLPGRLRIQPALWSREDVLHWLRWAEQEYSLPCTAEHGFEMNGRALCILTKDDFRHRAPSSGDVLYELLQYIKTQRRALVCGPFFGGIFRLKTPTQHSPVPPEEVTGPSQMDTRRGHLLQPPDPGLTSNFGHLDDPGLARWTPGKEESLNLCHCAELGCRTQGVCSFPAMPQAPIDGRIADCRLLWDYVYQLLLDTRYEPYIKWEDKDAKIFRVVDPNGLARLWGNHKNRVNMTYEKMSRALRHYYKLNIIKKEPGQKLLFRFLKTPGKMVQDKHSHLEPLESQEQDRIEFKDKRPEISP
The note with it: protein: recombinant; tags: N-terminal GST; dsDNA, one strand shown. The method, boiled down: as §1

For a further test, the target named is T11, ELF5 (Homo sapiens, UniProt Q9UKW6-2 1-255).
T11 sequence: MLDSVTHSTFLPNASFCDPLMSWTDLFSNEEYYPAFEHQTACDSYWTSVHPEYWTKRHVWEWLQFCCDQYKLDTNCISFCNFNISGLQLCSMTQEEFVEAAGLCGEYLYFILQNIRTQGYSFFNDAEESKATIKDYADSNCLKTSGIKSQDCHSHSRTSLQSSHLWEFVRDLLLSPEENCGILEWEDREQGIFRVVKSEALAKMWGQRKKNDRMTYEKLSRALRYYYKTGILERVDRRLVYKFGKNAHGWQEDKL
The note with it: protein: recombinant; tags: N-terminal GST; dsDNA, one strand shown. The essentials:
as §1

The next test deals with T12, ETV3 (Homo sapiens, UniProt P41162-2 1-143).
T12 sequence: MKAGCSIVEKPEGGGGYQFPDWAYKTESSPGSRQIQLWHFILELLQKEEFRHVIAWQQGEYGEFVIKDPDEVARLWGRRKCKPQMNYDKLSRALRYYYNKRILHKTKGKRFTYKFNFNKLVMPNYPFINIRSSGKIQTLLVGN
The note with it: protein: recombinant; tags: N-terminal GST; dsDNA, one strand shown. The essentials:
as §1

For a further test, the target named is ETV6 (Homo sapiens, UniProt P41212 1-452). The note with it: protein: recombinant; tags: N-terminal GST; dsDNA, one strand shown. The essentials:
as §1

ETV6, sequence (P41212 whole entry): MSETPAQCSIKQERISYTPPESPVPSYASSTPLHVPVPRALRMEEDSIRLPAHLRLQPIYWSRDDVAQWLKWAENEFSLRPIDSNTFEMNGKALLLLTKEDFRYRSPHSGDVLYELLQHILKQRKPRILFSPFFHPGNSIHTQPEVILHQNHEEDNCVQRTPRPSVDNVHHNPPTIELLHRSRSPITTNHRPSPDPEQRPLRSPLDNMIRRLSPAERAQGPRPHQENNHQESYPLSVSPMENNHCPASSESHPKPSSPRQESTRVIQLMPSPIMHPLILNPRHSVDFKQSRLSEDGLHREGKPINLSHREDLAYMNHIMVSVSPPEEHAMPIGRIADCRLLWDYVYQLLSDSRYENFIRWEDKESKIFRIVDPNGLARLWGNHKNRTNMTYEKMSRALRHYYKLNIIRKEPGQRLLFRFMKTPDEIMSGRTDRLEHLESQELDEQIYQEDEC
CRX, sequence (O43186 whole entry): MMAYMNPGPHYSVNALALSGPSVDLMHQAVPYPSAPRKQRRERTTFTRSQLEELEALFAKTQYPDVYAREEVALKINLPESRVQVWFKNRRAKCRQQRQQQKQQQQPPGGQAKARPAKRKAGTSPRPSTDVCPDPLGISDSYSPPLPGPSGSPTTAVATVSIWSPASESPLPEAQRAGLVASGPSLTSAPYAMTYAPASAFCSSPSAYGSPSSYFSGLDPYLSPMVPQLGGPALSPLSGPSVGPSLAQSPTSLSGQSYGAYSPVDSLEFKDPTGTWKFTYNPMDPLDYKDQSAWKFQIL
ETV5, sequence (P41161 whole entry): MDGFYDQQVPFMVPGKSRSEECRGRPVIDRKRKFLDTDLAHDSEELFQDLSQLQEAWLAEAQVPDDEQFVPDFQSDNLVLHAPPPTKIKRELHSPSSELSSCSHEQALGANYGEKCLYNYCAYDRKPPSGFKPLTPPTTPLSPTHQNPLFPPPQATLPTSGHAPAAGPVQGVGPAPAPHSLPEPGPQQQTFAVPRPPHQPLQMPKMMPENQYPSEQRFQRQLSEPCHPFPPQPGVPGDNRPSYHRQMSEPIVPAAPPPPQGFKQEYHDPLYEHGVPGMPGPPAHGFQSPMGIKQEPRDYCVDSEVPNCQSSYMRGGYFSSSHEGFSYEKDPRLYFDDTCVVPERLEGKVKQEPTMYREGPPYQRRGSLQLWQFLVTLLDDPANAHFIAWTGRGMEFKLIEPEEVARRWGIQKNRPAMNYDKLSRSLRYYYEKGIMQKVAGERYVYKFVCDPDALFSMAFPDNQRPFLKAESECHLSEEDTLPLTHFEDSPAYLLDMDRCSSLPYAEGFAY

Regarding ATCGAC, the binding signal with FEV is 1.12 fold enrichment (6-mer frequency, TF over GST control); with ETV5 it was 1.25 fold enrichment (6-mer frequency, TF over GST control); with HSF1 it was 1.16 fold enrichment (6-mer frequency, TF over GST control); in the test with SPIC, 1.13 fold enrichment (6-mer frequency, TF over GST control); in the test with ELF4, 1.21 fold enrichment (6-mer frequency, TF over GST control); with ELK4, 1.26 fold enrichment (6-mer frequency, TF over GST control). Moreover, the binding signal in the test with ETV2 was 1.23 fold enrichment (6-mer frequency, TF over GST control); with ELF3 it was 1.14 fold enrichment (6-mer frequency, TF over GST control); with CRX, 1.11 fold enrichment (6-mer frequency, TF over GST control); with ETV1, 1.16 fold enrichment (6-mer frequency, TF over GST control); in the test with ERF, 1.1 fold enrichment (6-mer frequency, TF over GST control); with ETV3L, 1.21 fold enrichment (6-mer frequency, TF over GST control). For the same sequence, the binding signal in the test with ETS2 was 1.1 fold enrichment (6-mer frequency, TF over GST control); in the test with SPDEF, 1.06 fold enrichment (6-mer frequency, TF over GST control); in the test with ETV7 it was 1.28 fold enrichment (6-mer frequency, TF over GST control); with ELF5, 1.09 fold enrichment (6-mer frequency, TF over GST control); with ETV3 it was 1.25 fold enrichment (6-mer frequency, TF over GST control); with ETV6 it was 1.21 fold enrichment (6-mer frequency, TF over GST control).
